Compound activity deposited in PubChem by National Center for Advancing Translational Sciences (NCATS).
Hits are enriched below; roughly 6.3% of the tested compounds scored in any of these assays.
TGFb SMAD3 inh: TGF-b pathway inhibition | HepG2 CAGA-GFP TGF-b/SMAD3 reporter, GFP fluorescence, 18 h; TGF-beta stimulated, 500 pg/mL final | Potency, µM (doses to about 46.1 µM), inactives show at the top dose activity, negative = inhibition, most hits filed as inhibitors | 410,000 tested, 1.2% active | AID 588855; note: % is set by controls: 0 for no effect and ±100 for the full control effect; nearly all actives have a fitted effect of over 65% in size
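Cell-based qHTS in HEPG2 carrying a CAGA-GFP Smad reporter; compounds added before 500 pg/mL final TGF-beta, 18 h incubation at 37 degrees C, GFP fluorescence quantified per cell by imaging cytometry.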
ATXN2 expr inh: ATXN2 expression inhibition. HEK-293 ATXN2-luciferase reporter, luminescence, 24 h. Potency, µM (highest dose often 57 µM), inactives show top-dose activity change, negative = inhibition, hits mostly inhibitors. 360,000 tested, 0.72% active. AID 1745845; note: % is set by controls: 0 for no effect and ±100 for the full control effect; nearly all actives have a fitted effect of over 55% in size
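ATXN2-luciferase reporter cells (luciferase flanked by upstream and downstream ATXN2 gene portions) were treated 24 h at 37 °C with compounds at up to 57 uM. SteadyGlo luminescence gave expression; GF-AFC fluorescence gave viability.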
Gal4-VP16 FLuc: inhibits Gal4-VP16 luciferase reporter, ROR gamma counter-screen. Drosophila S2 Gal4-VP16 UAS-luciferase, luminescence, 20 h. Potency, µM (highest dose often 53.6 µM), for the others: at the highest dose activity, negative = inhibition, hits mostly inhibitors. 310,000 tested, 3.5% active;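 note: Gal4-VP16 expression switched on by copper sulfate through the metallothionein promoter; % is set by controls: 0 for no effect and ±100 for the full control effect; nearly all actives have a fitted effect of over 50% in size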
RORgamma inh: blocks mouse ROR gamma transcriptional activity. AID 2551. Drosophila S2 Gal4-RORgamma UAS-luciferase reporter, 20 h. P51450. 310,000 tested, 5.4% active. Potency, µM (titrated, usually from 53.6 µM), inactives show top-dose activity change, negative = inhibition, most hits filed as inhibitors; note: % is set by controls: 0 for no effect and ±100 for the full control effect; nearly all actives have a fitted effect of over 60% in size
Target sequence (P51450 whole entry, looked up, the tested form may be a part): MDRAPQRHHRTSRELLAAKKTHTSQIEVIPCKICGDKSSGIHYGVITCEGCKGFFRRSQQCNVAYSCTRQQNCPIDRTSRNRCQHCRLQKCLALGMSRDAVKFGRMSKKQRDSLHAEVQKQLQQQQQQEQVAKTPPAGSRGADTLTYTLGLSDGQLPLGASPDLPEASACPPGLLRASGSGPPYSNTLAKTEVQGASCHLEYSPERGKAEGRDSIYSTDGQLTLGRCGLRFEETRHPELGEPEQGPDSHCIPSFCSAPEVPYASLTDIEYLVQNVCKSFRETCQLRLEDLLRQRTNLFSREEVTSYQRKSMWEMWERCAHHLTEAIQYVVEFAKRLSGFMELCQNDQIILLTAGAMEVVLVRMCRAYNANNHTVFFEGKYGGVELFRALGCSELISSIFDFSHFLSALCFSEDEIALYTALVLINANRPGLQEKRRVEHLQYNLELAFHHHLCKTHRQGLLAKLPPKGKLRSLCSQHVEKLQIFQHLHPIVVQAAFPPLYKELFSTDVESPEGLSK
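Read-out: Photinus luciferase luminescence; inhibitors lower reporter signal. Insect Schneider cells with Gal4-ROR gamma fusion under metallothionein promoter, UAS reporter; 700 uM final copper sulfate induction, 20 hr, ambient temperature.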
ATXN viability: reduces viability in counter-screen for ATXN expression inhibitors. S2 cells (HEK-293 line with an ATXN2-luciferase reporter) viability, CellTiter-Fluor protease fluorescence, 24 h. Potency, µM (highest dose often 56.7 µM), actives largely listed as cytotoxic. 400,000 tested, 0.49% active; note: nearly all actives have a fitted effect of over 40% in size
HepG2 tox: counter-screen for TGF-b inhibitors: cytotoxicity in HepG2 cells | HepG2 CAGA-GFP viability, ATP luminescence, 18 h | Potency, µM (highest dose often 46.1 µM), without a hit: at the highest dose activity change, negative = cytotoxicity, hits mostly cytotoxic | 410,000 tested, 0.76% active | AID 588856
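HepG2 CAGA-GFP cells (1000/well, DMEM with 1% FBS) received compound, then TGF-beta at 500 pg/mL final, and were incubated 18 hours at 37 degrees C. Viability was read by CellTiter-Glo luminescence. Media-only wells were set as complete cell-killing and DMSO as no toxicity.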
An asterisk follows results filed as active; i = inactive; u = inconclusive; x = no result given; [ ] = remark or other dose. Calls come from the whole dose curve; as a rule, active = well fitted curve in the direction sought with a large enough effect; inconclusive = small, poorly fitted or top-dose-only effect, or another doubt; inactive = no such curve, though single readings can be large; an effect the other way counts as inactive or inconclusive. Potency is the fitted concentration of half-maximal effect.

SMILES	TGFb SMAD3 inh	ATXN2 expr inh	Gal4-VP16 FLuc	RORgamma inh	ATXN viability	HepG2 tox
CCCCCCCCCC(CC)c1ccc(S(=O)(=O)O)cc1 (stereo not drawn)	x	12.9%[116 µM]	-8.5%	1.4%[10 µM]	31.6µM*	x
COC(=O)C(C)Oc1ccc(Cc2ncc(C(F)(F)F)cc2Cl)cc1 (stereo not drawn)	17.5%	x	17.7%	11.8%	u	-2.6%
ClCc1ccccc1	x	x	4.1%	6.7%	x	x
CN(C)c1ccc(N=O)cc1	5.01µM*	x	5.62µM*	2.24µM*	x	-90.1%
c1ccc(C2CO2)cc1 (stereo not drawn)	x	x	7.2%	0.4%	x	x
CO/C1=C\C(C)=C\[C@@H](C)[C@@H](O)[C@@H](C)C/C(C)=C/C=C/[C@H](OC)[C@@H]([C@@H](C)[C@@H](O)[C@H](C)[C@@]2(O)C[C@@H](O)[C@H](C)C(C(C)C)O2)OC1=O (stereo partly drawn)	x	x	7.08µM*	6.31µM*	x	x
COC(=O)[C@@H](N)CCCN/C(N)=N/[N+](=O)[O-]	x	10.1%	x	x	i	x
O=C(CSC1c2ccccc2-c2ccccc21)N/N=C/c1ccccc1O	u	u	17.8µM*	12.6µM*	i	-32.1%
CN1CCC(N(C)c2nc(-c3ccc([N+](=O)[O-])cc3)nc3ccccc23)CC1	u	-16.3%	u	-23.1%	i	-123.0%
c1cc(CN2CC3(CCNCC3)C2)ccn1	x	x	-13.6%	-12.3%	x	x
CN(Cc1cccc(-c2ccncc2)c1)C(=O)Oc1ccc([N+](=O)[O-])cc1	x	25.1µM*	x	x	31.6µM*	x
Cc1ccc(C(=O)NC(=S)NNS(=O)(=O)c2ccc(C)cc2)cc1	-1.3%	-6.1%	u	5.62µM*	i	17.4%
COc1cc2c3cc1Oc1cc(ccc1O)C[C@@H]1c4c(cc(OC)c(O)c4Oc4cccc(c4)C[C@@H]3N(C)CC2)CC[N+]1(C)C	-0.1%	12.4%	x	x	i	1.5%
Cc1ccc(-c2cc(-c3ccccc3)cc(-c3ccccc3)[n+]2-c2ccccc2)cc1	5.62µM*	3.55µM*	x	x	12.6µM*	-64.5%
CC(C)OC(=O)Nc1cccc(Cl)c1	x	x	1.0%	u	x	x
CN(CC1COc2ccccc2O1)c1nc(-c2cccnc2)nc2ccccc12 (stereo not drawn)	u	59.9%	3.4%	u	i	5.01µM*
Cn1c(=O)oc2cc(S(=O)(=O)N3CCCC(C(=O)NCc4ccccc4Cl)C3)ccc21 (stereo not drawn)	-2.8%	13.3%	x	x	i	4.1%
Cc1ccc(-c2nnc(Nc3ccc(Br)cc3)c3ccccc23)cc1S(=O)(=O)NCc1nc2ccccc2[nH]1	u	-26.1%	x	x	i	-4.7%
CC(C)c1c(C(=O)NC(c2cccnc2)C(F)(F)F)cnn1-c1nccc(-c2cccs2)n1 (stereo not drawn)	x	x	x	x	i	x
c1ccc(/N=C2\N=C(Nc3ccccn3)c3ccccc32)nc1	u	u	x	x	u	-34.6%
O=C1NC(=S)NC(=O)C1=Cc1ccc(Br)s1	u	x	6.31µM*	20µM*	u	-47.3%
O=C(CCN1CCN(c2ccccc2)CC1)c1ccc(Br)cc1	u	x	u	35.5µM*	x	-97.7%
CN(C)C(=O)Oc1ccc(OC(=O)N(C)C)cc1	-1.7%	4.4%	2.1%	28.4%	i	8.9%
C=C(C)[C@@H]1CC[C@]2(C(=O)O)CC[C@]3(C)C(CCC4[C@@]5(C)CC[C@H](O)C(C)(C)C5CC[C@]43C)C12 (stereo partly drawn)	8.0%	3.9%	-5.6%	3.16µM*	i	3.8%
CN(C(=O)Oc1ccc([N+](=O)[O-])cc1)c1ccccc1	-2.5%	5.4%	-5.4%	35.1%	i	24.0%
CCOC1=C2[C@@H](CN(S(=O)(=O)c3ccccc3C)[C@H]2c2ccc(Cl)cc2)[C@H]2C(=O)NC(=O)[C@H]2C1	-8.1%	-9.0%	x	x	u	-20.9%
CC1=CC(=O)c2c(O)cccc2C1=O	x	x	12.6µM*	14.1µM*	x	x
FC(F)(F)c1ccc(Cl)cc1	x	x	-3.1%	-5.1%	x	x
N#CC(C#N)=NNc1cccc(Cl)c1	x	x	0.631µM*	1.12µM*	x	x
